Consider 40 molecules from PubChem BioAssay (EPA / NIEHS).

Molecules are shown by their SMILES. The source made the active and inactive calls. Rule for the calls: active = hit-call score of the fitted dose curve at least 0.9, where 1 is the maximum; inactive = score below 0.9.

Read-out in the experiment: Monocyte Chemoattractant Protein-1 (MCP1), CCL2 (gene 6347)
In words: BSK_4H_MCP1: BioMAP Diversity Plus: 4H Assay for Monocyte Chemoattractant Protein-1 (MCP1) Biomarker Activity (AID 2283018). The following applies: primary human endothelial cells (HUVEC); actives raise or lower the signal. How it is done: BSK_4H is a cell-based, multiplexed-readout assay that uses umbilical vein endothelium, a human vascular primary cell, with measurements taken at 24 hours after chemical dosing in a 96-well plate.BSK_4H_MCP1 is an assay component measured in the BSK_4H assay. It measures MCP-1 antibody related to regulation of gene expression using ELISA technology.Data from the assay component BSK_4H_MCP1 was analyzed into 1 assay endpoint. This assay endpoint, BSK_4H_MCP1, was analyzed with bidirectional fitting relative to DMSO as the negative control and baseline of activity. Using a type of binding reporter, gain or loss-of-signal activity can be used to understand changes in the signaling as they relate to the gene CCL2. Furthermore, this assay endpoint can be referred to as a primary readout, because this assay has produced multiple assay endpoints where this one serves a signaling function. To generalize the intended target to other relatable targets, this assay endpoint is annotated to the cytokine intended target family, where the subfamily is chemotactic factor.
The levels of cell surface (or secreted, indicated by the prefix "s") biomarker endpoints were measured by ELISA. Overt cytotoxicity to cells in confluent adherent cultures (all systems other than the BT system) was assessed by measuring total protein levels using sulforhodamine B (SRB) staining in parallel cultures at the time of biomarker measurements, indicated as SRB endpoints. For proliferation assays for adherent cell types, individual cell types are cultured at sub-confluence and relative cell numbers quantified by SRB staining at time points optimized for each system (48 h: 3C and CASM3C systems; 72 h: BT and HDF3CGF systems; 96 h: SAg system). SRB was performed by staining cells with 0.1% SRB after fixation with 10% TCA and reading wells at 560 nm.Viability and proliferation of PBMC (T cells) was quantified by Alamar Blue reduction for the SAg and BT systems. For PBMC viability (referred to as PBMC Cytotoxicity within the assay endpoint names), cells were plated (75,000/well in a 96-well plate) and then chemical samples added for 1 h before addition of activators, SEB and TSST-1 (20 ng/mL final concentration each). Cells were incubated for 90 h. Then, Alamar Blue (20 uL/well) (Invitrogen, Cat DAL1100) was added for 6 h, and the plates were read with a fluorescence microplate reader at 546/580 nm (excitation/emission). For PBMC proliferation, cells were plated and activated as above but incubated for only 16 h prior to addition of Alamar Blue. Plates were read after 6 h.
On to `CCCCOC(=O)c1ccccc1`, for which the result was inactive.

As for `C[Si](C)(C)C(F)(F)C(F)(F)C(F)(F)F`, the result was inactive.

In the case of `O=c1[nH]cnc2c1ncn2[C@H]1CC[C@@H](CO)O1`, the result was inactive.

For `COc1cc(C(C)C)c2c(c1)S(=O)(=O)N(COc1cc(=O)n3cccc(OCCN4CCCCC4)c3n1)C2=O`, the result was inactive.

As to `CNC(C)=O`, the result was inactive.

In the case of `c1ccc2ncccc2c1`, the result was inactive.

`OCC(CO)(CO)CO`: the result was inactive.

In the case of `CC(C)CCCCCCOC(=O)C1CCCCC1C(=O)OCCCCCCC(C)C` (stereo not given), the outcome was inactive.

For the molecule `C=CN1CCCC1=O`, the outcome was inactive.

On to `CCc1ccc(O)c(C(C)(C)C)c1`, for which the AC50 was 25 µM (active).

On to `CC(C)c1nnc2ccc(-c3ocnc3-c3cc(F)ccc3F)cn12`, for which the result was inactive.

For the molecule `CCCCC(CC)C(=O)OCCOCCOCCOC(=O)C(CC)CCCC` (stereo not given), the outcome was inactive.

In the case of `NC(=O)NN=Cc1ccc([N+](=O)[O-])o1`, the outcome was inactive.

Regarding `CCCCCOC(C)=O`, the result was inactive.

Take `Cc1cccc(O)c1C`: the outcome was inactive.

For `C[C@]12C=CC(=O)C=C1CC[C@H]1[C@@H]3C[C@@H](O)[C@](O)(C(=O)CO)[C@@]3(C)C[C@H](O)[C@@]12F`, the result was inactive.

With `c1ccc2cc3ccccc3cc2c1`, the outcome was inactive.

In the case of `C=CCc1cc(S(=O)(=O)c2ccc(O)c(CC=C)c2)ccc1O`, the result was inactive.

Regarding `OCc1ccccc1`, the outcome was inactive.

In the case of `OCCNCCO`, the result was inactive.

Turning to `O=S1(=O)CCCO1`, the outcome was inactive.

Turning to `O=C(O)[C@H](O)[C@@H](O)C(=O)O`, the outcome was inactive.

With `OC[C@H]1O[C@@H]2O[C@H]3[C@H](O)[C@@H](O)[C@@H](O[C@H]4[C@H](O)[C@@H](O)[C@@H](O[C@H]5[C@H](O)[C@@H](O)[C@@H](O[C@H]6[C@H](O)[C@@H](O)[C@@H](O[C@H]7[C@H](O)[C@@H](O)[C@@H](O[C@H]1[C@H](O)[C@H]2O)O[C@@H]7CO)O[C@@H]6CO)O[C@@H]5CO)O[C@@H]4CO)O[C@@H]3CO`, the result was inactive.

In the case of `S=P(N1CC1)(N1CC1)N1CC1`, the result was inactive.

`OCCOCCOCCO`: the result was inactive.

`Cc1ccc(S(=O)(=O)NC(=O)NN2CCCCCC2)cc1`: the outcome was inactive.

On to `c1ccc2c(c1)-c1cccc3c1c-2cc1ccccc13`, for which the outcome was inactive.

For `CCOC(N)=O`, the result was inactive.

Consider `CCCCCCCC/C=C\CCCCCCCC(=O)OC[C@@H](O)[C@H]1OC[C@H](O)[C@H]1O`, for which the result was inactive.

As for `CCCc1ccccc1`, the result was inactive.

With `O=C(O)c1cccc(C(=O)O)c1`, the result was inactive.

Consider `OC(O)(C(F)C(O)(O)C(F)(F)F)C(F)(F)F`, for which the result was inactive.

In the case of `CCCCN1C(=O)[C@@H]([C@H](O)C2CCCCC2)NC(=O)C12CCN(Cc1ccc(Oc3ccc(C(=O)O)cc3)cc1)CC2`, the result was inactive.

On to `OC[C@H]1O[C@@](CO)(O[C@H]2O[C@H](CO)[C@@H](O)[C@H](O)[C@H]2O)[C@@H](O)[C@@H]1O`, for which the outcome was inactive.

As for `O=C(O)c1ccc2c(c1)nc(C(=O)NC1CCN(C3CC3)CC1)n2Cc1cc(-c2ccc(Cl)s2)on1`, the result was inactive.

Turning to `CC(C)C(=O)Nc1ccc([N+](=O)[O-])c(C(F)(F)F)c1`, the outcome was inactive.

Take `C[C@@H](Oc1ccc(CNC(=O)c2cccnc2Oc2ccc3c(c2)OCO3)c(F)c1)C(=O)O`: the outcome was inactive.

On to `CC1(C)C(=O)N(Cl)C(=O)N1Cl`, for which the outcome was inactive.

Take `Cc1ncc([C@@H](CCCCCCc2ccc3c(n2)NCCC3)CC(=O)O)cn1`: the result was inactive.

On to `CC[C@H](C)C(=O)O[C@H]1C[C@H](O)C=C2C=C[C@H](C)[C@H](CC[C@@H](O)C[C@@H](O)CC(=O)O)[C@H]21`, for which the result was inactive.

The AC50 is the concentration at which the activity in the assay is half-maximal.
